Bioassay records (PubChem BioAssay)
HCMV antiviral: inhibitors of human cytomegalovirus | 410,000 tested, 4.5% active | HFF cells, HCMV-luciferase reporter, 72 h; stronger effect = lower value | activity change, negative = inhibition, % at 57.5 µM; in the data active = activity change below about -60%; inconclusive = no clear call, values can overlap the other calls; inactive = above about -39%
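Two compound doses tested in HFFs infected with HCMV-luciferase, MOI 1 PFU/cell, 72 h at 37C. Lysate luminescence read with OneGlo; data normalized against buffer-only and 10uM Salinomycin inhibitor controls.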
AmpC inh no detg: blocks E. coli AmpC beta-lactamase in detergent-free assay; P00811; AmpC nitrocefin hydrolysis, absorbance 480 nm, 0.0001% Triton; Potency, µM (top dose mostly 57.1 µM), usual class: inhibitors; 330,000 tested, 0.52% active; also: nearly all actives have a fitted effect of over 20% in size
Target sequence (P00811 whole entry, looked up): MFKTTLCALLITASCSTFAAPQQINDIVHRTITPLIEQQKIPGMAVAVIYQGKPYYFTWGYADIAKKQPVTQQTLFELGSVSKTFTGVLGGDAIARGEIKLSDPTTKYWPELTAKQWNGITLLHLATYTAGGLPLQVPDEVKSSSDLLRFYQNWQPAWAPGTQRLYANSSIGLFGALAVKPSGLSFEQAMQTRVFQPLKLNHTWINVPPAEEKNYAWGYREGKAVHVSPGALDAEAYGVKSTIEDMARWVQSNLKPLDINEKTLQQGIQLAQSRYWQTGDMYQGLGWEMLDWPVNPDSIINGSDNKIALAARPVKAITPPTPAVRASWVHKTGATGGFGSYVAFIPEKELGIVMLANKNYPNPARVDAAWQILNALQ
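AmpC (5.3 nM in the dispensed reagent) in 20 mM phosphate pH 7.0 with 0.01% (detergent screen) or 0.0001% Triton X-100 was preincubated with compounds for 15 min at room temperature. Nitrocefin was then added from an 800 uM solution, and hydrolysis was followed at 480 nm.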
FMDV inh: blocks foot and mouth disease virus. Potency, µM (series often up to 57.9 µM), actives largely listed as inhibitors. 410,000 tested, 1.2% active. FMDV antiviral cell-based qHTS; calls by dose curve; tested in HEK293T cells; also: read-out not given here; nearly all actives have a fitted effect of over 45% in size
HCV inh: HCV inhibition; Huh7.5.1 HCVcc-Cre infection, luciferase reporter, 44 h; Potency, µM (titrated, usually from 41.8 µM), hits mostly inhibitors; 340,000 tested, 3.4% active; AID 651820
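Luciferase read-out (15 sec integration) after a 15 min room-temperature substrate step quantifies HCVcc-Cre infection. Cells, 1,000 per well, had compound added 4 h post-plating, then virus at ~0.5 moi, and were cultured 44 h.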
AmpC detergent: inhibitors of E. coli AmpC beta-lactamase with detergent. 370,000 tested, 0.041% active. AmpC hydrolysis of nitrocefin, absorbance 480 nm, 0.01% Triton. Potency, µM (top dose mostly 114 µM), actives largely listed as inhibitors; also: nearly all actives have a fitted effect of over 25% in size
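AmpC (5.3 nM in the dispensed reagent) in 20 mM phosphate pH 7.0 with 0.01% (detergent screen) or 0.0001% Triton X-100 was preincubated with compounds for 15 min at room temperature. Nitrocefin was then added from an 800 uM solution, and hydrolysis was followed at 480 nm.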
Each line names hits and unclear results; the compound was inactive in the other large screens. Only some compounds are listed: those with a hit (about 7.3% of all), similar ones and a draw of the others. Unless noted, calls follow the shape of the dose curve; as a rule, active = well fitted curve in the direction sought with a large enough effect; inconclusive = small, poorly fitted or top-dose-only effect, or another doubt; inactive = no such curve, though single readings can be large; an effect the other way counts as inactive or inconclusive.

CC(C1CC2CCC1C2)n1c(COc2ccccc2F)nnc1SCC(N)=O (stereo not drawn)	none
CCN(CC)CCOCCOc1cc(C)c(Cl)c(C)c1	HCMV antiviral -72, HCV inh 11µM, AmpC detergent inconclusive (no result: FMDV inh)
COc1cc(/C=N/NC(N)=S)cc(Br)c1OCc1ccccc1F	HCMV antiviral inconclusive, FMDV inh inconclusive, HCV inh 8.9µM
Cc1ccc(NC(=S)NC(=O)c2ccc(F)cc2)cc1S(=O)(=O)Nc1cccc(Cl)c1	HCV inh inconclusive
Cc1ccc(C2NC(=O)c3ccccc3N2)c(C)c1 (stereo not drawn)	HCV inh inconclusive (no result: AmpC inh no detg, AmpC detergent)
O=C(COC(=O)c1c2c(nc3ccccc13)CCCC2)Nc1ccc2c(c1)OCO2	HCV inh 5.6µM
COc1ccc(C(=O)NCC(=O)N2CCN(c3ccc(Cl)cc3)CC2)cc1	HCMV antiviral inconclusive
Cc1ccc(S(=O)(=O)N2C[C@]3(O)C[C@@H]4C(=O)N(c5ccccc5)C(=O)[C@@H]4C[C@]3(OC(=O)NC3CCCC3)C2)cc1	FMDV inh 16µM (no result: AmpC inh no detg, HCV inh, AmpC detergent)
O=C(c1cccc(F)c1)N1CCN(c2cc(N3CCCCC3)c(F)cc2[N+](=O)[O-])CC1	HCMV antiviral -74
Cc1ccc(S(=O)(=O)c2nc(C)c3c(n2)CCC3)cc1	none
O=[N+]([O-])c1cccc(-c2noc3ccccc23)c1	none (no result: AmpC inh no detg, FMDV inh, HCV inh, AmpC detergent)
Cc1cc(=O)[nH]c(N2CCOCC2)n1	none
COc1ccc(C)cc1-n1nnnc1SCn1nnc2ccccc2c1=O	HCMV antiviral -80, HCV inh inconclusive
Cc1ccc2nc3c(cc(C(N)=S)c(=N)n3CCCOC(C)C)c(=O)n2c1	HCV inh 25.1µM
COc1ccc(OC)c(CN2CCOc3ccc(C(O)c4cccnc4)cc3C2)c1 (stereo not drawn)	none (no result: HCMV antiviral, AmpC inh no detg, HCV inh, AmpC detergent)
Cc1cc(C)c(OCCCCN(C)Cc2ccccc2)c(C)c1	HCMV antiviral -61
CCOC(=O)N1CCN(S(=O)(=O)N2CCCC(C(=O)NCc3ccc(OC)cc3)C2)CC1 (stereo not drawn)	HCMV antiviral active
OC[C@@H]1CN(Cc2ccccc2)C[C@H](n2cnc3c(NCc4ccc(F)cc4)ncnc32)O1	none (no result: AmpC inh no detg, HCV inh, AmpC detergent)
COc1cc(CN2CCC(N3CCC(C(=O)N4CCCC4)CC3)CC2)cc2c1OCO2	HCV inh 10µM
CCn1ccc2c(OCC(=O)Nc3ccccc3C(F)(F)F)cccc2c1=O	FMDV inh 32µM (no result: AmpC inh no detg, HCV inh)
COc1ccc(-n2c(=O)c3ccc(C(=O)NCc4ccc(C)cc4)cc3n(CC(=O)Nc3ccc(C)cc3)c2=O)cc1	HCMV antiviral -71 (no result: AmpC inh no detg, HCV inh)
NC(=S)Nc1cc2ccccc2c2ccccc12	HCMV antiviral -72, FMDV inh inconclusive, HCV inh inconclusive
Cc1c(Cc2ccccc2)c(=O)oc2cc(OCC(=O)NCc3ccccn3)ccc12	HCMV antiviral -63, HCV inh inconclusive
CCOc1ccc(NC(=S)Nc2ccc(OCC)cc2)cc1	HCMV antiviral -100
O=C(NC1CC(=O)N(c2ccc(F)cc2)C1)C(c1ccccc1)c1ccccc1 (stereo not drawn)	none (no result: AmpC inh no detg, HCV inh)
COc1ccc(CN2CCN(CCSc3ccc(C)cc3)CC2)c(OC)c1OC	FMDV inh inconclusive, HCV inh 14µM, AmpC detergent inconclusive
Cc1ccc(-c2c3c(=O)n(C)c(=O)n(C)c3c3n2-c2ccccc2NC3c2ccc(C)cc2O)cc1 (stereo not drawn)	HCMV antiviral -96 (no result: AmpC inh no detg, HCV inh)
O=C(Cn1cccc1C(=O)c1ccccc1)NCCC1=CCCCC1	HCMV antiviral -64
COc1ccccc1NC(=O)Cc1c(C(=O)O)[nH]c2ccc(Cl)cc12	none (no result: AmpC inh no detg, HCV inh)
CCCc1c(C(=O)N/N=C/c2ccoc2)nnn1-c1nonc1N	none (no result: AmpC inh no detg, HCV inh, AmpC detergent)
O=C(CCc1ccccc1)NC(NC(=S)Nc1ccc(Br)cc1)C(Cl)(Cl)Cl (stereo not drawn)	HCV inh 2µM (no result: FMDV inh)
COc1cc(O)c(C(CC(=O)N2CCOCC2)c2ccc3c(c2)OCO3)c(OC)c1 (stereo not drawn)	HCMV antiviral inconclusive, HCV inh 11µM
CCOCCCNC(=O)C1CCN(C(=O)c2cc3sccc3n2C)CC1	none (no result: AmpC inh no detg, HCV inh)
COC(=O)c1cc2sc(Cl)cc2n1Cc1cc(C)ccc1C	none (no result: AmpC inh no detg, HCV inh)
